The campaign covered roughly 310,000 compounds. About 2,200 (0.71%) showed an effect of 50% or more. The effect is printed as a negative number. The sample as a whole holds a higher share of strong results than the screen did.
molecular target: human ether-à-go-go-related gene (hERG) potassium channel (human, UniProt Q12809); assay: primary screen, population patch clamp on CHO cells stably expressing hERG; higher = less effect of the substance
Method: Briefly, Chinese hamster ovary (CHO) cells stably expressing the hERG channel were dislodged from tissue culture flasks and dispensed into PPC plates. […] During the recording, background leak currents were estimated by a 100 ms step to -80 mV from an initial holding potential of -70 mV and subtracted from the subsequent current measurement. The campaign was conducted in two phases using slight differences in recording protocol. In the first phase, the initial voltage pulse used a 100 ms step to -30 mV from a holding potential of -70 mV, a 2 s conditioning step to +25 mV, and a 2 s test step to -30 mV. During the second phase of the screen, the potential during the conditioning step was raised to +45 mV. In both phases of the campaign, a secondary voltage pulse was applied using the same parameters as the second phase initial pulse. The initial and secondary pulses were applied in the absence of compound, and upon application of 1 μM and 10 μM test concentrations. Small molecule effects on hERG current density were quantified by […].

human ether-à-go-go-related gene (hERG) potassium channel, sequence (Q12809 whole entry, looked up): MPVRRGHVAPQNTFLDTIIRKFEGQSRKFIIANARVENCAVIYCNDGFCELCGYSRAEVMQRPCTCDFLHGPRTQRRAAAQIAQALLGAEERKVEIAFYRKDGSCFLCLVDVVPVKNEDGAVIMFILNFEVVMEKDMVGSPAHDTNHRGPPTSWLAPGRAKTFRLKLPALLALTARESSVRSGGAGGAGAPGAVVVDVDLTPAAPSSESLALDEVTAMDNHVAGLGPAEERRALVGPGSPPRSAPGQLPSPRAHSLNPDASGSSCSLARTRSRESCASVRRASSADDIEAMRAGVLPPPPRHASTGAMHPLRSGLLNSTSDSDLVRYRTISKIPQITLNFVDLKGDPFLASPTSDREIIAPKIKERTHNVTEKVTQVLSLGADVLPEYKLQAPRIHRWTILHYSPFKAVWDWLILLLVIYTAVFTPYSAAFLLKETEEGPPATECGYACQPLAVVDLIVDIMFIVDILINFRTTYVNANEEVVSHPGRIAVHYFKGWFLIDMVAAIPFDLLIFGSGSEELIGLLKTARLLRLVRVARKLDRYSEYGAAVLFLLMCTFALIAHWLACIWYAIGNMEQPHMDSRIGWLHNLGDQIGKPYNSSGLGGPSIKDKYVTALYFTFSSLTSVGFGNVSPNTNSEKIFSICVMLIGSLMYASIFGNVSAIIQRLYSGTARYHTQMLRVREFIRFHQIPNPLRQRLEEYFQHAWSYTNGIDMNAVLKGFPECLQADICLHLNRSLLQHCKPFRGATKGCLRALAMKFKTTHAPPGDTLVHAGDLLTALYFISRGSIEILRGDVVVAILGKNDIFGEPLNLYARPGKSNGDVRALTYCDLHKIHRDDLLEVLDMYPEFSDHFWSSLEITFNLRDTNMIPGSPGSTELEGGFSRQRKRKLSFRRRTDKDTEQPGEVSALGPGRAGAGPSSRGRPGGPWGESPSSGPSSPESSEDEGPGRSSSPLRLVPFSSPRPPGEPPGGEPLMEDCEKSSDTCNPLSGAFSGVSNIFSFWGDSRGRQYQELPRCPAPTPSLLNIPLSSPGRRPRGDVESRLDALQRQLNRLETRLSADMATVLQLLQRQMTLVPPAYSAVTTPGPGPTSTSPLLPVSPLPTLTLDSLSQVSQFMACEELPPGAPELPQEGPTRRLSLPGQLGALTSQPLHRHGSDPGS

Row | SMILES | hERG current change (%, negative = inhibition) at 1uM [%]
1 | O=C(CSc1cn(Cc2ccccc2)c2ccccc12)N1CCOCC1 | -4.92
2 | COc1cc2c(cc1OC)C(COc1ccccc1OC)N(C(=O)C(C)(C)C)CC2 (stereo not shown) | 5.43
3 | COC(=O)c1ccccc1NC(=O)CN1CCN(C23CC4CC(CC(C4)C2)C3)CC1 | -75
4 | OCC1(Cc2ccccc2)CCN(C2CCN(c3ccc(F)c(F)c3)CC2)CC1 | -124
5 | CCOC(=O)c1cnc2c(C(=O)OC)cccc2c1NCCN1CCOCC1 | -47.1
6 | COc1cccc(CC2(CO)CCCN(Cc3cn(C)c4ccccc34)C2)c1 (stereo not shown) | -54.8
7 | Cc1sc2ncnc(SCC(=O)N3CCN(C(=O)c4ccco4)CC3)c2c1C | -67.3
8 | CCC(C)NC(=O)Cn1nc(Cc2ccncc2)c2ccccc2c1=O (stereo not shown) | 10.1
9 | CC(C)(C)NC(=O)c1ccc2nsnc2c1 | 6.08
10 | Cc1ccc(N2CC(C(=O)N3CCC4(CC3)CC(=O)c3ccccc3O4)CC2=O)cc1C (stereo not shown) | -6.22
11 | Cc1cc(N2CCN(S(=O)(=O)c3ccccc3)CC2)c2ccccc2n1 | -78.6
12 | CCOC(=O)Cn1ncc2c3ccccc3n(CC(=O)OCC)c2c1=O | 13.4
13 | O=C(c1cn(-c2ccccc2)nc1-c1cccs1)N1CCOCC1 | 4.92
14 | COc1ccc(C(=O)NCCCSC)cc1OC1CCN(C(C)C)CC1 | 13.4
15 | Cc1ccccc1C(=O)c1cccn1CC(=O)NCCCN1CCc2ccccc2C1 | -70
16 | CCCn1c2ccccc2c2cnn(CC(=O)NCCN(C)C)c(=O)c21 | -12.5
17 | COc1ccc(OC)c(C2C(C#N)=C(N)Oc3c2c(C)nn3-c2cccc(Cl)c2)c1 (stereo not shown) | 7.28
18 | CN1CCN(C(=O)/C(=C\c2cccs2)NC(=O)c2ccco2)CC1 | -65.2
19 | CC1CCN(CC(=O)Nc2ccccc2C(=O)NC2CC2)CC1 | 5.31
20 | CCOc1ccc(C2c3c(oc4cc(C)c(C)cc4c3=O)C(=O)N2CCCN(C)C)cc1OC (stereo not shown) | 4.1
21 | COc1ccc(NC(=O)CN2CCN(S(=O)(=O)N(C)C)CC2)cc1 | 13.9
22 | CC(=O)Nc1ccc(NC2CCCCC2NS(=O)(=O)c2ccc(Cl)cc2)cc1 (stereo not shown) | 12
23 | CCN(CC(=O)NCc1cccnc1)S(=O)(=O)c1ccc(OC)cc1 | 0.0713

Row | SMILES | hERG current change (%, negative = inhibition) at 1uM [%]
24 | CCN1/C(=C/C=C/C=C/c2sc3ccccc3[n+]2CC)Sc2ccccc21.[I-] | -37.5
25 | CCSC1(SCC)N=C(N)C2(C#N)C(c3ccccc3)NC3=C(CCC3)C12C#N (stereo not shown) | 14.4
26 | Cc1cccc(NC(=O)Nc2c(C)n(C)n(-c3ccccc3)c2=O)c1 | 9.37
27 | COc1cc(OC)cc(C(=O)N[C@H](C(=O)OCC(=O)NC(=O)c2cccn2C)C(C)C)c1 | 6.95
28 | Cc1ccc(C(=O)NC2CCN(CCCC(=O)c3ccc(F)cc3)CC2)cc1 | -72.9
29 | CCOc1ccc(C(C)=O)cc1COC(=O)C1=COCCO1 | -0.905
30 | CCOC(=O)C1CCN(C(=O)Nc2ccc3snnc3c2)CC1 | 3.17
31 | S=C(NN=C1C2CC3CC(C2)CC1C3)Nc1ccccc1 | 11.9
32 | N#Cc1ccc(CN2CCN(C(=O)c3cccc(S(=O)(=O)N4CCCCCC4)c3)CC2)cc1 | -51.3
33 | CCOC(=O)c1[nH]c2ccc(OC)cc2c1NC(=O)CCN1CCCC(C)C1 (stereo not shown) | -3.69
34 | COc1ccc(/C=C(/NC(=O)c2ccc(Br)cc2)C(=O)N2CCOCC2)cc1 | 7.06
35 | O=C(Cc1ccc(Cl)c(Cl)c1)Nc1ccc2[nH]c(=O)[nH]c2c1 | 4.75
36 | OCC1(CCc2ccccc2)CCN(Cc2ccccc2Cl)CC1 | -54.6
37 | COC(=O)C1=C(C(=O)OC)SC2(S1)C(C(=O)OC)=C(C(=O)OC)SC1=C2c2cc(C)ccc2NC1(C)C | 11
38 | COc1cc([N+](=O)[O-])ccc1NC(=S)NCc1ccccn1 | 8.38
39 | CCN(CC)C(=O)Cn1cc(S(=O)(=O)CC(=O)N2CCOCC2)c2ccccc21 | 7.45
40 | COC(=O)c1nc[nH]c1C(=O)OC | 18.4
41 | CCOC(=O)c1ccc(NC(=S)N(CCN2CCCCCC2)Cc2cccs2)cc1 | 8.82
42 | O=C(CSc1nnnn1-c1ccccc1)NCC1(N2CCCCC2)CCCCC1 | -23.9
43 | Cc1ccc(SCCOCCN2CCc3ccccc3C2)cc1 | -6.57
44 | COc1cccc(-c2c(C#N)c(N)nc3c2c(C)nn3-c2ccccc2)c1O | 1.84
45 | CCOCCCNC(=O)CN(Cc1ccc(Cl)cc1)S(C)(=O)=O | 8.42
46 | C=CCc1ccc(OCC(O)CN2CCN(c3ccccc3)CC2)c(OC)c1.Cl (stereo not shown) | -33.7
